# Assay results reported in article PMC6925144, “A prospective compound screening contest identified broader inhibitors for Sirtuin 1” (Scientific Reports, 2019).
# Whole data set: some 3,200 compounds, median “TSA(with NAD+) / Primary screening (TSA) / delta Tm (K)” near -0.04, cut for the highest 2% near 0.37. The list comes from a sample in which the highest values are over-represented; it also holds similar structures and randomly drawn compounds.
# Target: NAD-dependent deacetylase Sirtuin 1 (human, UniProt Q96EB6)
# Test: primary screen, delta tm
# Design: single well (n = 1, as 'the same TSA')
# Conditions: 10 µM
# Procedure: A total of 3,192 compounds extracted from the proposed lists were first screened by thermal shift assay (TSA), which determined a melting temperature shift (ΔTm) of Sirtuin 1 upon the addition of a test compound at a concentration of 10 µM (n = 1) with primary hit criteria of ΔTm > 0.45 K or ΔTm < −1.5 K. Primary hits (48 compounds) were retested in the same assay at three concentrations (5, 10, 20 µM, n = 4) for hit confirmation and for dose-dependency check. Secondary hits (41 compounds) were checked their selectivity for Sirtuin 1 based on counterscreening on unrelated protein targets (bovine carbonic anhydrase (CA) and recombinant SH2 domain of hABL1 kinase (ABL1)) at three different concentrations (5, 10, 20 µM, n = 4), which yielded 38 hit compounds, hereafter referred to as TSA hits. The TSA screening above was conducted in the absence of NAD+. As noted, the structure of Sirtuin 1 is different in the presence of NAD+ and substrate. The chemical profile of TSA hits found from the different conditions could be different. […] As a result, 39 TSA hits were found.
# NAD-dependent deacetylase Sirtuin 1, sequence (Q96EB6 2-747 limits assumed): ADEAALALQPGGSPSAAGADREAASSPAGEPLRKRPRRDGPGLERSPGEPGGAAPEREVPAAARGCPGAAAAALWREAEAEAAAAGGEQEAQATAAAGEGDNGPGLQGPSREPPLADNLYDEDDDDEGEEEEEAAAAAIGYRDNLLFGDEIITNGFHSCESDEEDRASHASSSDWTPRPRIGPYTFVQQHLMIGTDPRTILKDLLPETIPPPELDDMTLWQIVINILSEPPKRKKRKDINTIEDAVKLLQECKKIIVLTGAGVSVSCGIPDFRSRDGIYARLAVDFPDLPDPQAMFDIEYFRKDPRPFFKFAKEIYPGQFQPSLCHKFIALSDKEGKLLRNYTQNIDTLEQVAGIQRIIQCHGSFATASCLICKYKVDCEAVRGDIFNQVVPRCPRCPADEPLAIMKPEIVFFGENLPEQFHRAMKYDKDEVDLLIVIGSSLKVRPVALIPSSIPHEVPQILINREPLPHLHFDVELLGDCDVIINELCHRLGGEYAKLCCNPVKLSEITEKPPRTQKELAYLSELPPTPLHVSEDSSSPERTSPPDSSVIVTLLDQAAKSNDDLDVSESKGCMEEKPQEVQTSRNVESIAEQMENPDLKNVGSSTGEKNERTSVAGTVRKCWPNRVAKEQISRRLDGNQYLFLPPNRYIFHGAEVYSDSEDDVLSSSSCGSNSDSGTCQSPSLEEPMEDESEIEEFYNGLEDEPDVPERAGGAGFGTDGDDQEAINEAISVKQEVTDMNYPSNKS
row,Structure (SMILES),TSA(with NAD+) / Primary screening (TSA) / delta Tm (K)
1,O=C(CC12CC3CC(CC(C3)C1)C2)NCC(=O)Nc1ccc(Sc2nc3ccccc3[nH]2)cc1,0.23
2,Cc1ccc(N(C)S(=O)(=O)c2cccc(C(=O)Oc3ccc4c(C)cc(=O)oc4c3)c2)cc1,0.16
3,CC1CN(C(=O)/C=C/c2ccc(C(=O)O)cc2)CC(C)(C)O1 (stereo not shown),-0.13
4,COc1ccc(N(C)S(=O)(=O)c2cccc(C(=O)Nc3ccc(Br)c(C(F)(F)F)c3)c2)cc1,0.69
5,COC(=O)C[C@H](N)C(=O)O,0.02
6,Cc1cc(C=C2C(=O)NC(=S)NC2=O)c(C)n1-c1ccc(F)cc1,-0.48
7,NC(=O)c1cc(NC(=O)CC(c2ccccc2)c2ccccc2)cc(C(N)=O)c1,-0.06
8,CC(OC(=O)c1cccc(S(=O)(=O)NCc2ccccc2)c1)C(=O)NC12CC3CC(CC(C3)C1)C2 (stereo not shown),0.16
9,Cc1sc2ncnc(N3CCC(C(=O)N4CCC(C(N)=O)CC4)CC3)c2c1C,-0.03
10,Cc1cccc(NS(=O)(=O)c2cccc(C(=O)OCC(=O)NC(=O)NC34CC5CC(CC(C5)C3)C4)c2)c1,0.46
11,COc1cc(/C=N/NC(=O)c2cc3c(s2)CCCC3)ccc1OCC(=O)Nc1ccc(C)cc1,0.52
12,CC12CCC(C/C1=N/N=C1/CC3CCC1(C)C3(C)C)C2(C)C,-0.29
13,O=C(NCc1ccccc1O)c1ccc2c(c1)C(=O)c1ccccc1-2,-0.03
14,COc1ccc(C(=O)OC(C)C(=O)Nc2ccc(C(N)=O)cc2)c(OC)c1 (stereo not shown),-0.01
15,O=C(O)c1ccc2[nH]c(S)nc2c1,-0.13
16,O=C1NC(=S)NC(=O)C1=Cc1cc2ccccc2[nH]c1=O,-0.09
17,CC(CNCCS(=O)(=O)C(C)(C)C)c1ccccc1 (stereo not shown),-0.03
18,Cc1ccc(N(C)S(=O)(=O)c2cccc(C(=O)Nc3ccccc3C(F)(F)F)c2)cc1,-0.09
19,CN(c1ccccc1)S(=O)(=O)c1cccc(NC(=O)c2ccc(C(N)=O)cc2)c1,-0.01
20,COc1ccc(NC(=O)c2cccc(S(=O)(=O)N(C)c3ccc(OC)cc3)c2)cc1,-0.02
21,COc1cccc(-c2nc(CSc3nnc(-c4ccco4)n3Cc3ccccc3)cs2)c1,-0.16
22,COc1ccc(N(C)S(=O)(=O)c2cccc(C(=O)Nc3ccc(OC)c(OC)c3)c2)cc1,-0.04

row,Structure (SMILES),TSA(with NAD+) / Primary screening (TSA) / delta Tm (K)
1,COc1ccc(N(C)S(=O)(=O)c2cccc(C(=O)Nc3ccc(Cl)cc3)c2)cc1,0.86
2,CNS(=O)(=O)c1ccc(CCC(=O)Nc2ccccc2Cc2ccccc2)cc1,0.07
3,Cc1ccc(C(C)(C)C)cc1S(=O)(=O)Nc1cccc(C(=O)NNC(=O)c2cccc(S(=O)(=O)Nc3cccc(C(F)(F)F)c3)c2)c1,0.65
4,O=C(C1=C(O)C(=O)N(CCCN2CCOCC2)C1c1cccc([N+](=O)[O-])c1)c1ccc(F)cc1 (stereo not shown),0.06
5,N#CCCC(C#N)CN1CCC(CCc2ccc(O)cc2)CC1 (stereo not shown),-0.14
6,CCCCOc1cc(C2NC(N)=Nc3nc4ccccc4n32)ccc1OC (stereo not shown),-0.22
7,O=C(Nc1cccc(S(=O)(=O)N2CCOCC2)c1)c1cn(-c2ccccc2)nc1-c1ccccc1,0.12
8,NC(=O)C1CCN(c2nc(-c3cccnc3)nc3sc4c(c23)CCCC4)CC1,0.48
9,O=c1c2ccccc2ncn1CC(O)c1ccccc1Cl (stereo not shown),0.38
10,Cc1ccc(N(C)S(=O)(=O)c2cccc(C(=O)Nc3ccncc3)c2)cc1,-0.15
11,Cc1nc(N2CCC(C(N)=O)CC2)c2c3c(sc2n1)CCCCC3,0.66
12,c1ccc(-c2[nH]c3c(ccc4ccccc43)c2-c2ccccc2)cc1,0.29
13,COc1ccc(CC(=O)NCCNC(=O)c2ccc(C)c(F)c2)cc1,-0.13
14,NC(=O)COC(=O)c1ccc(OCC(=O)Nc2cccc(C(F)(F)F)c2)cc1,0.23
15,CNc1cc(C)nc2c(-c3ccccc3)c(C(F)(F)F)nn12,-0.12
16,CCSC1CCC(NC(=O)Cc2cnc3ccccc3c2)C1 (stereo not shown),-0.11
17,O=C1/C(=C/c2ccc(Br)cc2F)Cc2c(O)cccc21,0.11
18,CN(c1ccccc1)S(=O)(=O)c1cccc(NC(=O)CCc2c[nH]c3ccccc23)c1,0.32
19,O=C(CCc1nc2ccccc2c(=O)[nH]1)Nc1ccc(N2CCN(Cc3ccccc3)CC2)cc1,0.03
20,CC1CCc2[nH]c3ccc(C(=O)Nc4cccc(S(=O)(=O)N(C)c5ccccc5)c4)cc3c2C1 (stereo not shown),0.39
21,O=C1NC(C(=O)O)=CC(c2ccccc2C(F)(F)F)N1 (stereo not shown),-0.12
22,CN1CCC(Sc2ccc3ccccc3c2)C1=O (stereo not shown),-0.19

row,Structure (SMILES),TSA(with NAD+) / Primary screening (TSA) / delta Tm (K)
1,Cc1ccc(-n2nnnc2SCc2nc3c(cnn3-c3ccccc3)c(=O)[nH]2)cc1,-0.11
2,Cc1ccc(N(C)S(=O)(=O)c2cccc(C(=O)Nc3cccc(C#N)c3)c2)cc1,0.28
3,CCCN1CCN(CCCOc2ccccc2)CC1,-0.12
4,Cc1ccc(-c2cc(C(=O)OC(C)C(=O)Nc3cccc([N+](=O)[O-])c3)[nH]n2)cc1 (stereo not shown),0.25
5,COCC(C)N (stereo not shown),-0.04
6,N#Cc1c2c(c(Cl)n3c1nc1ccccc13)CCCC2,0.03
7,CN(c1ccccc1)S(=O)(=O)c1cccc(NC(=O)c2cccc(C#N)c2)c1,0.08
8,O=C1/C(=C/c2ccccc2OC(F)F)Oc2cc(O)ccc21,0.15
9,O=c1cc(CSc2ncc(C(F)(F)F)cc2Cl)nc2ccccn12,-0.23
10,c1ccc(-c2[nH]c3ccccc3c2-c2ccccc2)cc1,0.39
11,Cc1ccc(N(C)S(=O)(=O)c2cccc(C(=O)Nc3nc4ccccc4[nH]3)c2)cc1,-0.06
12,COc1ccccc1NC(=O)c1ccc(NC(=O)COC(=O)C23CC4CC(CC(C4)C2)C3)cc1,0.39
13,O=C(COC(=O)C1=COCCO1)Nc1cccc2ccccc12,0.09
14,CN(c1ccccc1)S(=O)(=O)c1cccc(C(=O)Nc2ccccc2)c1,-0.01
15,COC(=O)c1cc(-c2csc(NC(=O)c3cccc(NC(=O)c4cnoc4C)c3)n2)c[nH]1,0.67
16,CC(N)c1nnn[nH]1 (stereo not shown),-0.05
17,Cc1nc(COc2ccc(C(=O)Nc3ccc(S(=O)(=O)Nc4cccc(F)c4)cc3)cc2)cs1,-0.14
18,COC(=O)c1ccc2[nH]c3c(c2c1)CN(S(C)(=O)=O)CC3,0.16
19,C=CCOc1ccc(C2C(C(=O)c3ccc(C)o3)=C(O)C(=O)N2CCCN2CCOCC2)cc1 (stereo not shown),-0.04
20,Cc1ccc(S(=O)(=O)N2CCCCC2)cc1NC(=O)COC(=O)c1ccccc1SCC(=O)N1CCCC1,-0.01
21,CN(c1ccccc1)S(=O)(=O)c1cccc(C(=O)Nc2ccccc2-c2ccccc2)c1,-0.02
22,CN(c1ccccc1)S(=O)(=O)c1cccc(C(=O)Nc2ccccc2-c2nc3ccccc3[nH]2)c1,0.38

row,Structure (SMILES),TSA(with NAD+) / Primary screening (TSA) / delta Tm (K)
1,O=C(Oc1ccc2oc3ccccc3c2c1)c1ccc([N+](=O)[O-])cc1,-0.08
2,COc1cccc(C(C)NCc2ccc3[nH]c(=O)[nH]c3c2)c1 (stereo not shown),-0.08
3,O=C(Nc1ccccc1Cc1ccccc1)c1ccc(CN2C(=O)CNC2=O)cc1,0.05
4,CN(c1ccccc1)S(=O)(=O)c1cccc(NC(=O)c2cc(Cl)nc3ccccc23)c1,0.16
5,CCc1c(C)c(C#N)c2nc3ccccc3n2c1S,0.46
6,COC(=O)c1ccccc1Nc1ccnc(Cl)n1,-0.11
7,Cc1ccc(C23CC4CC(CC(C(=O)OC(C)C(=O)Nc5ccc(S(N)(=O)=O)cc5)(C4)C2)C3)cc1C (stereo not shown),0.43
8,COc1ccnc(C(=O)NCC(C)(C)N2CCC(N(C)C)CC2)c1,-0.14
9,O=C1CCc2cc(NC(=O)c3cccnc3)ccc2N1,-0.13
10,Cc1sc2ncnc(N3CCC(C(N)=O)CC3)c2c1C,0.06
11,Cc1nc(N2CCC(C(N)=O)CC2)c2c3c(sc2n1)CCCC3,0.57
12,c1ccc(CN2CCCCCC2)c(CNc2ccc3nnnn3n2)c1,-0.04
13,CN(c1ccccc1)S(=O)(=O)c1cccc(NC(=O)COC(=O)C23CC4CC(CC(C4)C2)C3)c1,0.13
14,COC(=O)c1cc(NC(=O)CN2C(=O)NC(C)(c3ccc4ccccc4c3)C2=O)cc(C(=O)OC)c1 (stereo not shown),0.19
15,COc1ccc(N(C)S(=O)(=O)c2cccc(C(=O)Nc3cccc4ccccc34)c2)cc1,-0.09
16,COc1ccc(NC(=O)c2ccccc2NC(=O)COC(=O)C23CC4CC(CC(O)(C4)C2)C3)cc1,-0.04
17,CC(C)Cn1c(SCC(=O)Nc2sc3c(c2C(N)=O)CCC3)nnc1N1CCOCC1,-0.18
18,O=C1NC(=S)NC(=O)C1=Cc1ccc(-c2ccc(SC(F)F)cc2)o1,-0.43
19,O=c1c2ccccc2ncn1CC(O)c1cccc(F)c1 (stereo not shown),-0.19
20,Cc1n[nH]c(=O)c(C(=O)NNC(=O)CC23CC4CC(CC(C4)C2)C3)c1C,0.19
21,CC(=O)N1N=C(c2ccccc2)CC1c1ccc(Br)cc1 (stereo not shown),-0.08
22,Cc1nn2cccnc2c1C(=O)NCc1ccc(-c2nnn[nH]2)cc1,-0.06
